Screening data from PubChem.
DT40 TDP1 no CPT: qHTS for Inhibitors of human tyrosyl-DNA phosphodiesterase 1 (TDP1): qHTS in cells in absence of CPT | DT40 Tdp1-/- hTDP1 cells, no CPT, ATP luminescence, 48 h | AID 686978, 2013 | Potency, µM (doses to about 46.2 µM), actives largely listed as inhibitors | hit rate 15% among 420,000; further: nearly all actives have a fitted effect of over 55% in size
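Chicken DT40 Tdp1-/- cells stably complemented with human TDP1 were seeded at 400 cells/well with DMSO in place of 20 nM camptothecin. After compound pinning, cells grew at least 48 hr at 37 °C; viability read by CellTiter-Glo luminescence.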
HT1080 IDH1KD tx: toxicity to HT-1080 IDH1 knockdown cells (counter line) | Potency, µM (top dose mostly 46.1 µM), usual class: cytotoxic | AID 686971 | hit rate 2% among 360,000 | HT-1080 IDH1 knockdown viability, ATP luminescence, 48 h
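IDH1KD HT-1080 cells, 750/well, RPMI + 5% FBS; compound pinned after 2 h settling; 48 h, 37 °C; CellTiter-Glo luminescence; % activity normalised to DMSO and no-cell wells; curves fitted, classed by r2 and efficacy.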
KB-3-1 cytotox: kills parental KB-3-1 adenocarcinoma cells. KB-3-1 viability, CellTiter-Glo ATP luminescence, 72 h. Potency, µM (doses to about 46.1 µM), most hits filed as cytotoxic. hit rate 1.4% among 400,000; further: nearly all actives have a fitted effect of over 60% in size
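KB-3-1 cells, DMEM (no phenol red) + 10% FBS; compound by pin transfer, 72 h, 37 °C. Readout: CellTiter-Glo luminescence after 10 min. Data normalized, curve-fitted.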
HT1080-NT tox: kills 2HG-producing HT-1080-NT fibrosarcoma cells; HT-1080-NT fibrosarcoma viability, CellTiter-Glo ATP luminescence, 48 h; Potency, µM (titrated, usually from 46.1 µM), most hits filed as cytotoxic; hit rate 1.6% among 360,000; AID 686970;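 further: NT is the 2HG producing partner of a matched IDH1 knockdown line; nearly all actives have a fitted effect of over 55% in size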
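Luminescent CellTiter-Glo readout after 48 hours of compound exposure at 37 degrees C defined viability of HT-1080-NT cells. Activity was normalized to DMSO wells and cell-free media wells; concentration-response curves were fitted and assigned curve classes.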
DT40 TDP1 CPT: DT40-hTDP1 cell growth loss with CPT; chicken DT40 Tdp1-/-;hTDP1 cells + 20 nM CPT, ATP luminescence, 48 h; Potency, µM (top dose mostly 46.2 µM), most hits filed as inhibitors; hit rate 12% among 420,000; AID 686979; further: nearly all actives have a fitted effect of over 55% in size
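Cell growth measured by CellTiter-Glo luminescence after a minimum 48 h, 37 C compound exposure with 20 nM CPT in Tdp1-knockout DT40 cells stably expressing hTDP1, seeded 400/well; qHTS titration format.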
KB-V1 MDR tox: kills drug-selected multidrug resistant KB-V1 cells | KB-V1 MDR cells viability, CellTiter-Glo, 72 h | Potency, µM (top dose mostly 46.1 µM), usual class: cytotoxic | hit rate 3.4% among 400,000 | AID 1347076; further: nearly all actives have a fitted effect of over 60% in size
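Cells of the MDR subline KB-V1 are plated, dosed with compound at multiple concentrations, and incubated 72 h at 37 degrees C; CellTiter-Glo is then added and luminescence read after 10 min.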
Numbers stand for hits; i = inactive; ? = inconclusive; nt = no result shown; ! = not active in a repeat; [ ] = dose if it differs, or a comment. An excerpt weighted towards active compounds, which were near 19% of everything screened. The call rests on the fitted dose curve; in most records, active means well fitted curve in the direction sought with a large enough effect; inconclusive means small, poorly fitted or top-dose-only effect, or another doubt; inactive means no such curve, though single readings can be large; an effect the other way counts as inactive or inconclusive.

SMILES | DT40 TDP1 no CPT | HT1080 IDH1KD tx | KB-3-1 cytotox | HT1080-NT tox | DT40 TDP1 CPT | KB-V1 MDR tox
COc1cccc(/C=N/NC(=O)c2ccc(-n3cnnn3)cc2)c1 | i | ? | i | ? | i | ?
Cc1ccc(NC(=S)N(CCCN2CCC(C)CC2)Cc2ccco2)cc1C | ? | i | i | i | ? | 23µM
CCOC(=O)C1=CCN(S(=O)(=O)c2ccccc2Cl)C1c1cccc(F)c1 (stereo not drawn) | ? | i | i | i | ? | i
Cn1c(=O)n(C)c2cc(N3CCCCC3)c(NC(=O)Nc3ccc(Br)cc3)cc21 | ? | nt | i | nt | ? | ?
Cc1cc(C(C)(C)C)ccc1OCC(=O)N/N=C\c1c(C)n(C)n(-c2ccccc2)c1=O | i | i | ? | i | i | i
CCOc1ccccc1NC(=O)C(NCCc1ccc(OC)cc1)c1ccccc1 (stereo not drawn) | ? | i | ? | i | 23.1µM | ?
Cc1oc2c(CN3CCCC(C)C3)c(O)ccc2c(=O)c1-c1ccccc1 (stereo not drawn) | i | i | ? | i | i | i
Cc1nn(Cc2ccccc2Cl)c2sc(C(=O)NC(C)(C)C)cc12 | ? | ? | ? | ? | i | ?
Cc1cnc(-n2ncc(C(=O)NCCN3CCOCC3)c2C2CC2)nc1-c1cccs1 | i | nt | nt | nt | i | nt
O=S(=O)(CC(CN1CCCCC1)N1CCCCC1)c1ccc2ccccc2c1 (stereo not drawn) | 2.6µM | ? | 6.5µM | ? | 5.2µM | ?
COc1ccc(C)cc1NC1(c2ccccc2)C(=O)c2ccccc2C1=O | i | nt | i | nt | i | ?
Cc1onc(-c2ccccc2)c1C(=O)O/N=C(\N)c1ccc([N+](=O)[O-])o1 | 15µM | i | ? | ? | 16µM | ?
Cc1cc(Nc2ccc(Cl)cc2)nc(-c2ccccc2O)n1 | 26µM | ? | i | ? | ? | i
Cc1ccc(CNC(=O)c2nc(SCc3cccc(C)c3)ncc2Cl)cc1 | ? | nt | ? | nt | ? | i
CC(C)(C)n1nnnc1C(c1ccnc2ccccc12)N1CCN(C/C=C/c2ccccc2)CC1 (stereo not drawn) | 16µM | i | i | ? | 16µM | i
C[C@@]12CCC3c4ccc(OS(=O)(=O)O)cc4CCC3C1CCC2O (stereo partly drawn) | i | nt | nt | nt | i | nt
COc1cccc(/C=N/NC(=O)c2ccc([N+](=O)[O-])cc2Cl)c1O | 4.61µM | ? | i | ? | 4.61µM | 9.2µM
COc1ccc(NC(=S)N(Cc2cccnc2)Cc2ccco2)cc1 | i | i | i | i | i | ?
CCCCNC(=O)c1ccc2nc(CC)c(N(C)Cc3cccs3)n2c1 | ? | i | i | i | 18µM | i
COc1cnc(SC)nc1Nc1ccc(C#N)cc1 | ? | i | i | i | i | i
O=C(CSc1nc2cc(Cl)ccc2s1)NC(=O)NCc1ccco1 | ? | i | i | ? | i | i
COc1ccc(N=C2S/C(=C\c3ccc(Cl)c([N+](=O)[O-])c3)C(=O)N2CCN(C)C)cc1 | 16µM | 21µM | i | ? | 21µM | i
OC(CNCc1ccccc1C(F)(F)F)C(F)(F)F (stereo not drawn) | i | i | i | i | i | i
O=C1c2ccccc2C(=O)C1c1ccc2ccccc2n1 | 25.9µM | ? | i | ? | 6.31µM | 2.59µM!
OCC(O)COc1ccc(Cl)cc1 (stereo not drawn) | i | nt | nt | nt | i | nt
SMILES | DT40 TDP1 no CPT | HT1080 IDH1KD tx | KB-3-1 cytotox | HT1080-NT tox | DT40 TDP1 CPT | KB-V1 MDR tox
CCOC(=O)C(=O)Nc1cc([N+](=O)[O-])ccc1C | i | i | i | i | i | i
COc1ccc(Nc2nnc(-c3ccc(C)c(S(=O)(=O)N4CCOCC4)c3)c3ccccc23)cc1 | 7.3µM | nt | i | nt | 15µM | ?
COc1ccc(C(=O)Nc2cc3c4c(c2)CC(=O)N4CCC3)c(OC)c1 | ? | i | i | i | ? | i
CCOc1cccc(-c2nnc3sc(-c4cccs4)nn23)c1 | 13µM | i | i | i | 14.6µM | 5.17µM
COc1ccc(/C=C/C(=O)Nc2sc3c(c2C(=O)NCc2cccnc2)CCCC3)cc1 | ? | i | i | i | ? | i
C#CCOc1ccc(-c2nnc(Nc3cccc(C)c3)c3ccccc23)cc1 | ? | nt | ? | nt | ? | i
NS(=O)(=O)c1cccc(NS(=O)(=O)c2ccc3ccccc3c2)c1 | i | i | i | i | i | i
O=C1c2ccccc2NC(c2ccc(-c3ccccc3F)o2)N1O (stereo not drawn) | nt | nt | ? | nt | nt | i
COc1ccc(CNc2ncncc2-c2ccoc2)c(OC)c1 | ? | nt | nt | nt | 23µM | nt
Cc1ccccc1N1CCN(CCC(=O)Nc2ccc(F)cc2)CC1 | ? | i | ? | i | ? | 18.4µM
Cc1nnc(NC(=O)c2cccc(S(=O)(=O)N3CCc4ccccc43)c2)s1 | i | i | i | i | i | i
Cc1cccc(C)c1-n1nnnc1C(c1ccnc2ccccc12)N1CCN(C/C=C/c2ccccc2)CC1 (stereo not drawn) | 8.2µM | ? | ? | ? | 9.2µM | ?
CCc1nc2ccc(C(=O)N3CCN(c4ccccc4F)CC3)cc2nc1CC | 5.8µM! | i | i | i | 21µM | i
O=C(O)CNC(=O)CNC(=O)CNC(=O)CSC(=O)c1ccccc1 | i | nt | nt | nt | i | nt
CCOC(=O)N1CCN(C(=O)c2cn(CC(C)C)c(=O)c3c2c2ccccc2n3C)CC1 | ? | i | i | i | ? | i
O=C(Nc1nc2c(s1)CCCC2)c1nn(Cc2ccccc2)c(=O)c2ccccc12 | 23µM | i | i | i | ? | i
CCOC(=O)c1cnc2ccccc2c1Nc1cccc(C(=O)O)c1 | i | i | i | i | i | i
COc1ccc(CC(=O)Nc2sccc2C#N)cc1S(=O)(=O)N1CCOCC1 | i | i | i | i | i | i
COc1ccc(/C=C/C(=O)c2ccc([N+](=O)[O-])o2)cc1OC | 1.16µM | ? | ? | ? | 0.581µM | ?
COc1cccc(CNC(=O)c2ccc(NC(=O)N3CC(C)Sc4ccccc43)cc2)c1 (stereo not drawn) | 14.6µM | nt | i | nt | 18.4µM | i
N#CCCN(Cc1ccccc1)C(C(=O)NC1CCCCC1)c1cc2ccccc2o1 (stereo not drawn) | 18.4µM | ? | ? | i | 20.6µM | ?
